Screening results from PubChem.
The list is not random: actives were taken first. Their share in the collection is about 6.2%.
KinaseGlo FLuc: Counterscreen for Luciferase (Kinase-Glo TM) Inhibition; Luciferin 4-monooxygenase (Photuris pensylvanica), Q27757; Kinase-Glo luciferase, ATP luminescence, 8 min; Potency, µM (top dose mostly 38.3 µM), actives largely listed as inhibitors; 200,000 compounds, 0.28% hits; AID 1379, 2008; further: nearly all actives have a fitted effect of over 60% in size
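Substrate mix (final 50 mM imidazole pH 7.2, 50 mM KCl, 7 mM MgCl2, 10 uM ATP, 0.01% Tween 20, 0.05% BSA) plus pin-tool compound, then Kinase-Glo detection mix; 8 min ambient, luminescence read.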
RORgamma inh: qHTS for inhibitors of ROR gamma transcriptional activity; Nuclear receptor ROR-gamma (Mus musculus), P51450; Drosophila S2 Gal4-RORgamma UAS-luciferase reporter, 20 h; Potency, µM (doses to about 53.6 µM), usual class: inhibitors; 310,000 compounds, 5.4% hits; AID 2551, 2010; further: nearly all actives have a fitted effect of over 60% in size
Target sequence (P51450 whole entry, looked up, the tested form may be a part): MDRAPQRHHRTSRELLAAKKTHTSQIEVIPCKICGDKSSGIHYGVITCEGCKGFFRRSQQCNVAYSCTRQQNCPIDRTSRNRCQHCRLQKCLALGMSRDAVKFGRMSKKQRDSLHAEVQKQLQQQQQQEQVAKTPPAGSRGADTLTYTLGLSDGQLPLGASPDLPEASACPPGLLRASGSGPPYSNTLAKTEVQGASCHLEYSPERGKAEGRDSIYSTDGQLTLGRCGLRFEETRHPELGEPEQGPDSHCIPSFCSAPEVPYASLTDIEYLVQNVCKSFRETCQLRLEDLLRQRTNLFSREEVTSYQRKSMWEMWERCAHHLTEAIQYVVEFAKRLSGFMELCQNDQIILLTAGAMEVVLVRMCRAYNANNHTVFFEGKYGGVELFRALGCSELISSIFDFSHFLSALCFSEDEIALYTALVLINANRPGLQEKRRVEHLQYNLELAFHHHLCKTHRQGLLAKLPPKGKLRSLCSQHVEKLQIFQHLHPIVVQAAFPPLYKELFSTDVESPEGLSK
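Luminescence from a UAS-regulated Photinus luciferase reporter in stably transfected Drosophila Schneider cells is measured; decreased signal marks ROR gamma inhibition. Fusion expression is induced by 700 uM copper sulfate for 20 hr.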
Gal4-VP16 FLuc: VP16 counterscreen qHTS for inhibitors of ROR gamma transcriptional activity. Drosophila S2 Gal4-VP16 UAS-luciferase, luminescence, 20 h. Potency, µM (series often up to 53.6 µM), actives largely listed as inhibitors. 310,000 compounds, 3.5% hits. AID 2546, 2010;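 further: Gal4-VP16 expression switched on by copper sulfate through the metallothionein promoter; nearly all actives have a fitted effect of over 50% in size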
Large screens that a line does not name were inactive. The call rests on the fitted dose curve; in most records, active means well fitted curve in the direction sought with a large enough effect; inconclusive means small, poorly fitted or top-dose-only effect, or another doubt; inactive means no such curve, though single readings can be large; an effect the other way counts as inactive or inconclusive.

COc1c(Cl)cnn(-c2ccccc2)c1=O	none
CN(C)CC(C)(C)CNC(=O)c1ccc(Cc2nc3ccccc3[nH]2)cc1	none (no result: RORgamma inh, Gal4-VP16 FLuc)
Cc1cc(C)nc(Sc2ccc([N+](=O)[O-])cc2[N+](=O)[O-])n1	RORgamma inh 8.9µM, Gal4-VP16 FLuc inconclusive
Cc1ccc(C(=O)NCC(=O)OCC(=O)c2ccc3c(c2)NC(=O)CO3)cc1	none
CCOC(=O)C1=C(C)N(CCCC(=O)O)C(=O)NC1c1ccc(Cl)cc1 (stereo not drawn)	none (no result: KinaseGlo FLuc)
NC1=NC(=O)C(Cc2ccc(Br)cc2)S1 (stereo not drawn)	none (no result: KinaseGlo FLuc)
CN(C)c1ccc(N2C(=NC(=O)CC3CCCCC3)SC3CS(=O)(=O)CC32)cc1 (stereo not drawn)	none (no result: KinaseGlo FLuc)
COc1ccc(/C=C2\SC(=S)N(CCCC(=O)Nc3cccc(C(=O)O)c3)C2=O)cc1OC	none (no result: KinaseGlo FLuc)
CCOC(=O)C1=C(C)N(C)C(C)=C(C(=O)OCC)C1c1ccc(Cl)cc1	Gal4-VP16 FLuc 22µM
c1ccc2c(c1)nnn1c3ccccc3nc21	KinaseGlo FLuc 12.6µM, RORgamma inh inconclusive, Gal4-VP16 FLuc inconclusive
CC1=NN(C(=O)c2ccncc2)C(=O)[C@@H]1N=Nc1ccc2ccccc2c1	none (no result: RORgamma inh, Gal4-VP16 FLuc)
COc1cc2c(cc1NC(=S)NC(=O)c1c(OC)cccc1OC)oc1ccccc12	RORgamma inh 3.5µM, Gal4-VP16 FLuc inconclusive
CC(C)[C@H](NC(=O)OC(C)(C)C)c1nnc(SCC(=O)Nc2ccc(Br)cc2)o1	RORgamma inh 2.5µM, Gal4-VP16 FLuc 32µM
Cc1ccccc1C(=O)NC(=S)NCc1ccccc1	RORgamma inh 6.3µM, Gal4-VP16 FLuc 7.1µM (no result: KinaseGlo FLuc)
CCCCCCCCCCCCCCCC[n+]1ccc(C(N)=O)cc1	RORgamma inh inconclusive
Cc1cccc(NC(=O)CSc2nc(C3CC3)nc3ccccc23)c1	none (no result: KinaseGlo FLuc)
O=C(/C=C/c1ccccc1)NCCO	none (no result: KinaseGlo FLuc)
COc1cccc(CN2CC(C(=O)N(C)Cc3ccc(C)cc3)CCC2=O)c1 (stereo not drawn)	none (no result: KinaseGlo FLuc)
CCOC(=O)C1=C(C)C(c2cccc(Oc3ccccc3)c2)NC(=S)N1 (stereo not drawn)	RORgamma inh 7.1µM, Gal4-VP16 FLuc 18µM
O=C(NNC1=C(C(=O)C(F)(F)F)CCC1)c1ccc(Cl)cc1	RORgamma inh 11µM, Gal4-VP16 FLuc inconclusive
Nc1nc(SCc2ccccc2[N+](=O)[O-])c2[nH]cnc2n1	none (no result: RORgamma inh, Gal4-VP16 FLuc)
N#Cc1c(-c2cccs2)cc(-c2ccccn2)nc1N	RORgamma inh inconclusive, Gal4-VP16 FLuc 7.94µM
Nn1nnc2ccccc21	none
CN(C)c1ccc(/C=N\NC(=S)SCN2C(=O)C3CCC(C)(C2=O)C3(C)C)cc1 (stereo not drawn)	RORgamma inh 0.32µM, Gal4-VP16 FLuc inconclusive
CC1CC[C@@]2(OC1)OC1CC3C4CC[C@H]5CC(O)CC[C@@]5(C)C4CC[C@]3(C)C1C2C (stereo partly drawn)	none
Cc1ccc(/C=[N+](\[O-])c2ccc(N(C)C)cc2)c2nsnc12	RORgamma inh 5µM, Gal4-VP16 FLuc inconclusive
O=C(NCC1CCCO1)C1CCCCN1S(=O)(=O)c1ccc(F)cc1 (stereo not drawn)	none
O=C(NNC(=S)NCc1ccccc1)c1ccc2c(c1)OCO2	Gal4-VP16 FLuc inconclusive
Cc1ccccc1CSc1nnc(-c2ccccn2)n1C	none (no result: KinaseGlo FLuc)
Cc1sc(NC(=O)CN2CCOCC2)nc1-c1ccc2c(c1)CCN2S(=O)(=O)c1ccccc1	RORgamma inh 7.1µM, Gal4-VP16 FLuc 5.6µM
CCCCNc1nc(C)nc2c1nc(-c1ccccc1)n2CCN(C)C	none
Cc1c(O)ccc2c1OCO2	none (no result: KinaseGlo FLuc)
COc1ccc(/C=N/N=C2\SC(CC(=O)O)C(=O)N2c2ccccc2)c(OC)c1 (stereo not drawn)	none
COC(=O)C1C(=O)C(C(=O)c2ccc([N+](=O)[O-])cc2)C(=O)CC1(C)C (stereo not drawn)	none (no result: KinaseGlo FLuc)
Cc1c(Br)c([N+](=O)[O-])nn1CC(=O)Nc1ccc(C(N)=O)cc1	none
O=C(Nc1nnc(-c2cccs2)o1)c1cccc(C(F)(F)F)c1	RORgamma inh 0.11µM, Gal4-VP16 FLuc 0.11µM
CCCn1c(NC(=O)c2ccccc2)nc2ccccc21	RORgamma inh 0.79µM, Gal4-VP16 FLuc 1.8µM
CC(C)=CCOc1ccc(/C=C/C(=O)c2ccc(OCC=C(C)C)cc2OCC(=O)O)cc1	RORgamma inh inconclusive
Cc1ncsc1CCSc1nc2ccccc2c(=O)n1C	none
COc1ccc(-c2cc(-c3ccccc3)c(C#N)c(S(C)(=O)=O)n2)cc1	RORgamma inh inconclusive
CCC(C(=O)NC(CC(=O)O)c1ccc(Cl)cc1)c1ccccc1 (stereo not drawn)	none (no result: KinaseGlo FLuc)
Cc1ccc2nc(-c3ccc(NC(=O)CN4C(=O)c5ccccc5C4=O)cc3)sc2c1	RORgamma inh inconclusive, Gal4-VP16 FLuc inconclusive
COc1ccc(NC(=S)NC(=O)/C=C/c2cccs2)cc1	RORgamma inh 3.5µM, Gal4-VP16 FLuc inconclusive
O=C(Cc1ccccc1)NC(=S)Nc1cc(C(F)(F)F)ccc1Cl	RORgamma inh 1.58µM
COc1cc(C=O)ccc1OCCCOc1ccccc1[N+](=O)[O-]	Gal4-VP16 FLuc inconclusive
CC(C)=NN/C(N)=N/C(=S)Nc1ccc(C)cc1	RORgamma inh inconclusive
COC(=O)c1ccc(O)c(Sc2cc(C(=O)OC)ccc2O)c1	RORgamma inh inconclusive
N#Cc1ccc(-c2nc3ccccc3c(=O)n2O)cc1	RORgamma inh 15.8µM, Gal4-VP16 FLuc inconclusive (no result: KinaseGlo FLuc)
O=C(COc1ccccc1F)N/N=C1\CCCc2ccccc21	RORgamma inh 4µM, Gal4-VP16 FLuc inconclusive (no result: KinaseGlo FLuc)
S=c1nccc(-c2cccs2)[nH]1	RORgamma inh 4µM, Gal4-VP16 FLuc 7.9µM
C[C@@H]1C(=O)CC2C(C)(C)CCC[C@]2(C)[C@@]1(O)CCc1ccoc1 (stereo partly drawn)	none
COC(=O)Cn1c(C(=O)N2CCCC2)cc2c1C[C@H]1CN(C(=O)c3ccccc3)[C@@](Cc3ccccc3)(C(=O)OC)[C@@H]21	none
CC(C)Oc1ccc(C(=O)/C=C2/C(=O)Nc3ccccc32)cc1	RORgamma inh 10µM, Gal4-VP16 FLuc inconclusive (no result: KinaseGlo FLuc)
O=C(CSCc1ccccc1Cl)NN=C1CCCCCC1	none
O=C(/C=C/NNC(=O)c1ccc(Br)cc1)c1ccccc1	RORgamma inh inconclusive
CC(Sc1nncs1)C(=O)Nc1ccc(Cl)cn1 (stereo not drawn)	none
CCOC(=O)c1ccc(N2C(=O)C(CC(N)=O)N(NC(=O)c3cccc(F)c3)C2=S)cc1 (stereo not drawn)	none (no result: KinaseGlo FLuc)
